Screens from PubChem.
Hits are enriched below; roughly 17% of the tested compounds scored in any of these assays.
HepG2 tox – HepG2 cytotoxicity, counter-screen for TGF-b inhibitors; Potency, µM (top dose mostly 46.1 µM), without a hit: at the highest dose activity change, negative = cytotoxicity, hits mostly cytotoxic; HepG2 CAGA-GFP viability, ATP luminescence, 18 h; 410,000 tested, 0.76% active; AID 588856
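HepG2 CAGA-GFP cells (1000/well, DMEM with 1% FBS) received compound, then TGF-beta at 500 pg/mL final, and were incubated 18 hours at 37 degrees C. Viability was read by CellTiter-Glo luminescence. Media-only wells were set as complete cell-killing and DMSO as no toxicity.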
DT40 TDP1 CPT – growth inhibition of DT40 Tdp1-/-;hTDP1 cells with camptothecin (screen for TDP1 inhibitors). 420,000 tested, 12% active. Potency, µM (titrated, usually from 46.2 µM), for the others: at the top dose activity change, negative = growth inhibition, most hits filed as inhibitors. AID 686979. chicken DT40 Tdp1-/-;hTDP1 cells + 20 nM CPT, ATP luminescence, 48 h; note: % is set by controls: 0 for no effect and ±100 for the full control effect; nearly all actives have a fitted effect of over 55% in size
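Chicken DT40 Tdp1-/- cells stably complemented with human TDP1 were seeded at 400 cells/well in medium containing 20 nM camptothecin, exposed to pin-transferred compounds, and grown at 37 °C for at least 48 hr. Viability was read as ATP luminescence.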
HT1080-NT tox – kills 2HG-producing HT-1080-NT fibrosarcoma cells | HT-1080-NT fibrosarcoma viability, CellTiter-Glo ATP luminescence, 48 h | Potency, µM (titrated, usually from 46.1 µM), inactives show at the highest dose activity, negative = less viability, usual class: cytotoxic | 360,000 tested, 1.6% active;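 note: NT is the 2HG producing partner of a matched IDH1 knockdown line; 0% = DMSO-treated cells and -100% = media-only wells without cells; nearly all actives have a fitted effect of over 55% in size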
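Viability of the 2HG-overproducing fibrosarcoma line after 48 hours of compound exposure at 37 degrees C was determined by luminescence with CellTiter-Glo, and concentration-effect curves were then fitted and categorized.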
DT40 TDP1 no CPT – qHTS for Inhibitors of human tyrosyl-DNA phosphodiesterase 1 (TDP1): qHTS in cells in absence of CPT | DT40 Tdp1-/- hTDP1 cells, no CPT, ATP luminescence, 48 h | Potency, µM (titrated, usually from 46.2 µM), inactives show top-dose activity change, negative = growth inhibition, most hits filed as inhibitors | 420,000 tested, 15% active | AID 686978, 2013; note: % is set by controls: 0 for no effect and ±100 for the full control effect; nearly all actives have a fitted effect of over 55% in size
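DT40 Tdp1-/-;hTDP1 cells, no CPT (DMSO vehicle only), 400 cells/well; compounds pin-transferred; ≥48 hr, 37 °C; CellTiter-Glo 30 min RT dark, luminescence read.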
HT1080 IDH1KD tx – HT-1080 IDH1 knockdown cell toxicity (counter line); HT-1080 IDH1 knockdown viability, ATP luminescence, 48 h; Potency, µM (doses to about 46.1 µM), for inactives: top-dose activity, negative = toxicity, hits mostly cytotoxic; 360,000 tested, 2% active; AID 686971;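 note: 0% = DMSO wells and -100% = cell-free medium wells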
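IDH1KD HT-1080 cells, 750/well, RPMI + 5% FBS; compound pinned after 2 h settling; 48 h, 37 °C; CellTiter-Glo luminescence; % activity normalised to DMSO and no-cell wells; curves fitted, classed by r2 and efficacy.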
TGFb inhibitor – TGF-b pathway inhibition; 410,000 tested, 1.2% active; AID 588855; HepG2 CAGA-GFP TGF-b/SMAD3 reporter, GFP fluorescence, 18 h; TGF-beta stimulated, 500 pg/mL final; Potency, µM (highest dose often 46.1 µM), without a hit: top-dose activity, negative = inhibition, actives largely listed as inhibitors; note: % is set by controls: 0 for no effect and ±100 for the full control effect; nearly all actives have a fitted effect of over 65% in size
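Smad-responsive CAGA-GFP expression was quantified in HEPG2 cells exposed to compounds and 500 pg/mL final TGF-beta for 18 h at 37 degrees C; unstimulated wells defined full inhibition.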
* marks the source's active call; other numbers are inactive results; u = inconclusive; x = no result given. Calls come from the whole dose curve; as a rule, active = well fitted curve in the direction sought with a large enough effect; inconclusive = small, poorly fitted or top-dose-only effect, or another doubt; inactive = no such curve, though single readings can be large; an effect the other way counts as inactive or inconclusive. Potency is the fitted concentration of half-maximal effect.

SMILES	HepG2 tox	DT40 TDP1 CPT	HT1080-NT tox	DT40 TDP1 no CPT	HT1080 IDH1KD tx	TGFb inhibitor
O=C(CCSCc1cccc(Cl)c1)NCc1ccccc1Cl	-47%	u	x	26µM*	x	-25%
CCOc1ccc(NC(=O)c2cccc(N3CCCS3(=O)=O)c2)cc1	1%	-25%	x	-28%	x	1%
COc1ccc2nc(NC(=O)CSc3nnnn3C)sc2c1	2%	-3%	-3%	-26%	-1%	8%
COc1cc2[nH]c3c(Cl)ncnc3c2cc1OC	-9%	u	12%	21µM*	-1%	-7%
CCN(C(=O)CN1C(=O)CN(C)C1=O)c1cccc2ccccc12	-12%	12µM*	3%	u	-11%	-1%
CCOC(=O)COc1cc(-n2c(=S)[nH]c3cc(OC)c(OC)cc3c2=O)c(Cl)cc1Cl	21%	-29%	2%	u	10%	-10%
C[C@@H]1C[C@H]2[C@@H]3CCC4=CC(=O)C=C[C@]4(C)[C@@]3(Cl)[C@@H](O)C[C@]2(C)[C@@]1(OC(=O)c1ccco1)C(=O)CCl	-42%	16µM*	16µM*	12µM*	u	-4%
Cc1oc2c(c1C(=O)Nc1ccccc1Br)C1=NCCN1C=N2	-7%	18µM*	x	21µM*	x	u
Cc1ccc(-c2cc(C(F)F)n3ncc(C(=O)N4CCN(c5cccc(C)c5C)CC4)c3n2)cc1	1%	u	8%	18µM*	13%	1%
C=C[C@@H]1c2cc(C)ccc2N(S(=O)(=O)c2ccc(C)cc2)[C@H](c2ccccc2)C1(C#N)C#N	-18%	7.9µM*	-18%	10µM*	-26%	-4%
Cc1cccc(OCCCOc2cccc3cccnc23)c1C	-49%	u	u	18µM*	u	u
CC(C)CC(=O)Nc1nc2c(s1)CC(C(C)(C)C)CC2 (stereo unspecified)	-26%	16µM*	x	15µM*	x	-21%
O=C(c1ccc(F)cc1)C1CCN(C(=O)c2ccc(F)cc2)CC1	-7%	-27%	2%	-26%	-1%	0%
Cc1ccc(C)c(NC(=O)CN2CCCN(Cc3cccc(Cl)c3)S2(=O)=O)c1	-17%	u	x	u	x	0%
CCOC(=O)c1ccc(N2C=C(C(=O)OC)C(c3ccc(OC)c(O)c3)C(C(=O)OC)=C2)cc1	-19%	u	-8%	-13%	-19%	-16%
CC(C)C(=O)C1=Cc2cccc([N+](=O)[O-])c2OC1N1CCOCC1 (stereo unspecified)	-32%	u	-5%	u	-7%	-8%
O=[N+]([O-])c1ccc2c(c1Nc1ccccc1)=NC1(CCCCC1)N=2	-62%	u	-5%	u	-4%	-10%
Cc1cccc(C)c1NC(=O)C1(C)CSCC(=O)N1CCc1c[nH]c2ccccc12 (stereo unspecified)	x	u	-5%	u	-11%	x
Cc1c(C(=O)N(C)Cc2ccccc2)oc2ccc(S(=O)(=O)N3CCCC3)cc12	-43%	-22%	-13%	u	-6%	-9%
COC(=O)Cc1ccc(N(Cc2ccccc2F)S(=O)(=O)c2ccc(C)cc2)cc1	-12%	21µM*	1%	18µM*	1%	7%
Cc1cccc(N2CCN(C(=O)Cn3ncc4c3-c3cc(C)ccc3OC4)CC2C)c1 (stereo unspecified)	-30%	23µM*	x	23µM*	x	u
CN(C1CCCCC1)S(=O)(=O)c1ccc(NC(=O)CCC(=O)O)cc1	17%	4%	22%	0%	3%	15%
COc1cccc(-c2cc(NCc3cnc(C)cn3)ncn2)c1	x	7%	x	-13%	x	x
Cc1ccccc1Cn1c(=O)n(CC2CCC(C(=O)N3CCOCC3)CC2)c(=O)c2sccc21 (stereo unspecified)	-1%	u	x	u	x	12%
